Test results reported in PubChem BioAssay (NCI).
The panel holds about 79,000 compounds, 15% with a hit somewhere; the sample as a whole holds those more often. A number with no mark means an inactive call. Active and inactive are the calls of the source. No stated cut-off is given here; in the data, active means growth inhibition above about 70%; inactive means the rest.

Experiment: NCI Yeast Anticancer Drug Screen. Data for the cln2 rad14 strain (AID 165);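 further: 0% = growth equal to vehicle treated cultures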
Conditions: S. cerevisiae cln2 rad14 strain, at 50.0 µM, stronger effect = higher value
How it was run: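 Growth inhibition, relative to vehicle-treated controls, is the read-out. The test organism is a yeast strain with defined genetic alterations, cln2 rad14.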
In the case of `Cn1c(=O)c2c(nc3sc4c(n32)C(=O)c2c(O)ccc(O)c2C4=O)n(C)c1=O`, the growth inhibition is reported as 55.2%. `CCOC(=O)C1=C(Nc2ccc(Cl)cc2Cl)OC/C1=N\NS(=O)(=O)c1ccc(C)cc1` showed a growth inhibition of -8.6%. Compound `NC(=O)C12CC3CC(CC(Br)(C3)C1)C2` has a growth inhibition of 16.2%. Compound `CON(C)CCOC(=O)c1ccc([N+](=O)[O-])cc1` has a growth inhibition of -21.4%. With `COc1cc(NCC2COc3c(ccc(OC)c3OC)C2=O)c([N+](=O)[O-])cc1OC` (stereo not given) the growth inhibition was 15.4%. `CCCCCCCSc1nc2ccc(N=Cc3ccccc3O)cc2s1` showed a growth inhibition of -3.25%. In the case of `CCCOC(=O)C(O)Cc1ccccc1` (stereo not given), the growth inhibition is reported as -0.35%. Compound `O=C(CSc1nnc(Cc2ccccc2)o1)Nc1cccc([N+](=O)[O-])c1` has a growth inhibition of -10.3%. `CN(C)c1ccc(C(c2cc3c(cc2O)OCO3)N2CCN(C(c3ccc(N(C)C)cc3)c3cc4c(cc3O)OCO4)CC2)cc1` (stereo not given) showed a growth inhibition of 9.3%. In the case of `CC(C)(C)NC(=O)Oc1ccc(-c2ccccc2)cc1Cl`, the growth inhibition is reported as 98.3% (active). Compound `O=C(N/N=C/c1ccc(Cl)cc1Cl)c1ccccc1` has a growth inhibition of -5.1%. With `O=C(O)C1CCCC2C(O)CCC(O)C12` (stereo not given) the growth inhibition was -12.9%. Compound `C[n+]1ccc(/C=C/c2c[nH]c3ccccc23)cc1` has a growth inhibition of -1.75%. Work on `CC(C)(C)[N+](=O)[O-]` yielded a growth inhibition of 4.95%. Compound `CCOc1c(N=Nc2ccc(Cl)cc2)c(C)nn1C(N)=S` has a growth inhibition of -12.6%. With `O=C(Nc1cccc2ccccc12)Oc1cccc2cccnc12` the growth inhibition was 94% (active). Work on `Cc1ccc(C)c(NC(=O)c2ccc([N+](=O)[O-])cc2)c1` yielded a growth inhibition of -11.8%. For `C=CCCC1CC(OCC)OC(CCC=C)O1` (stereo not given), the growth inhibition was -24.8%. `O=c1oc(=O)c2ccccc2c2ccccc12` gave a growth inhibition of -32.1%. `Fc1ccc(C(Nc2nncs2)Nc2nncs2)c(F)c1` gave a growth inhibition of -44.1%. Work on `Cc1cccc[n+]1CC(=O)c1ccc(Cl)cc1` yielded a growth inhibition of -44.8%. In the case of `CCC(C)(CCC(C)C)c1ccncc1` (stereo not given), the growth inhibition is reported as -8.45%. `CCn1c2ccccc2c2ccc(N=Nc3ccccc3)cc21` showed a growth inhibition of -1.75%. For `CC(C)CCC(C)(C)COC(=O)c1ccc([N+](=O)[O-])cc1` (tested in a mixture with another compound), the growth inhibition was -2.25%. Work on `O=C(O)CCCCCN1C(=O)c2cccc([N+](=O)[O-])c2C1=O` yielded a growth inhibition of 19.2%. In the case of `CC(OP(=O)(O)O)C(N)C(=O)O` (stereo not given), the growth inhibition is reported as -39.1%. Work on `O=C(Nc1ccc(C(F)(F)F)cc1[N+](=O)[O-])C(=O)C1NC(=S)NC1=O` (stereo not given) yielded a growth inhibition of 25.4%. With `Cc1ccc(S(=O)(=O)ON2C(=O)c3cccc4cc([N+](=O)[O-])cc(c34)C2=O)cc1` the growth inhibition was 17.4%. With `COc1ccc(NC(=O)CC#N)cc1` the growth inhibition was 6.1%. `Clc1ccccc1C1OCCCO1` gave a growth inhibition of -29.8%. Work on `COc1cc(Nc2nc3ccccc3nc2-c2cccs2)cc(OC)c1OC` yielded a growth inhibition of 29.8%. In the case of `CCS(=O)CCO` (stereo not given), the growth inhibition is reported as -21.8%. `NC(N)=NS(=O)(=O)c1ccc(NC(=O)c2ccc(Cl)c3c(Nc4ccc(S(=O)(=O)N=C(N)N)cc4)c4ccccc4nc23)cc1` showed a growth inhibition of 34.5%. `O=S1(=O)C=CC(N/N=C/c2cc(Cl)cc(Cl)c2)=C1` showed a growth inhibition of -38.2%. Compound `O=C(OCCN1CCOCC1)C1C[C@@H](O)CN1C(=O)c1ccc2c(c1)OCO2` (stereo not given in full) has a growth inhibition of 1.9%. For `CCC(CC)=NNc1ccc([N+](=O)[O-])cc1[N+](=O)[O-]`, the growth inhibition was -51.1%. In the case of `CCCCCCCCCCCCCCCO`, the growth inhibition is reported as -7.35%. `COc1cccc(N=Cc2ccc(C=Nc3cccc(OC)c3)cc2)c1` gave a growth inhibition of -9.35%. `CCCNCc1cccc2ccnc(C)c12` showed a growth inhibition of 17.6%. For `O=C1CCc2cc3c(cc21)CC1(Cc2cc4c(cc2C1)CCCC4)C3`, the growth inhibition was -18.1%.
